The values that follow come from PubChem BioAssay AID686978 (National Center for Advancing Translational Sciences (NCATS), 2013).

Structures are written as SMILES. Screen size: about 420,000 compounds; about 64,000 (15%) were called active. Another 27% or so got no clear call; they are omitted. These entries were drawn from the full list. Values without a mark were called inactive. Calls follow the shape of the dose curve; as a rule, active = well fitted inhibition curve with a large enough effect; inconclusive = small, poorly fitted or top-dose-only effect; inactive = flat fitted curve, though single readings scatter. Peptide text beside a SMILES is read from it.
% is scaled to controls: 0 for no effect and ±100 for the full control effect; potency is read from the fitted curve at half-maximal effect.

A short description of this test: qHTS for Inhibitors of human tyrosyl-DNA phosphodiesterase 1 (TDP1): qHTS in cells in absence of CPT. Also: nearly all actives have a fitted effect of over 55% in size. The following applies: DT40 Tdp1-/- hTDP1 cells, no CPT, ATP luminescence, 48 h; activity change, negative = growth inhibition: at 46.2 µM (top of the series). A digest of the protocol:
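Stably hTDP1-transfected Tdp1-null chicken DT40 cells were treated with library compounds minus camptothecin and grown for at least 48 hr at 37 °C, after which cellular ATP was quantified by luminescence.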
Background: qHTS replaces the single test concentration by a dilution series.
Turning to `O=C(Cc1ccc(-n2c(=O)c3sccc3n(Cc3ccc(F)cc3)c2=O)cc1)NCc1ccco1`, the Potency is 18.4 µM (active).
On to `Cc1ccc2nc(S(=O)(=O)O)[nH]c2c1`, for which the “activity change, negative = growth inhibition” value is 4.87%.
Take `COc1ccc2sc(-c3ccc(N(C)C)cc3)c(-c3ccc4cc[nH]c4c3)c2c1`: the “activity change, negative = growth inhibition” value was -18%.
The same measure, in the same setting: the result for `CNC(=O)c1ccc(NC(=O)c2cccc(C(F)(F)F)c2)cc1` reads -13.5%.
As for `CSCCC(C(=O)NC1=NCCS1)N1C(=O)c2ccccc2C1=O` (centres undefined), the “activity change, negative = growth inhibition” value is -1.2%.
Regarding `CCc1nnc(NC(=O)c2cc(S(=O)(=O)N3CCCCC3)ccc2C)s1`, the “activity change, negative = growth inhibition” value was 26%.
On the same count and under the same terms, the value for `CC(C)C[C@@H](NC(=O)[C@H]1CCCN1C(=O)Cc1ccccc1)C(N)=O` (HELM PEPTIDE1{[O=C(Cc1ccccc1)[*:2]].[dP].[dL].[am]}$$$$V2.0) was 6.33%.
The same measure, in the same setting: the value for `CSc1ncccc1C(=O)OCc1ccc(Br)cc1` was -0.34%; that for `COc1cc(C(CC(=O)NCCC(C)C)N2Cc3ccccc3C2=O)cc(OC)c1OC` (centres undefined) was -26.2%.
`CC(=O)Nc1ccc(Nc2c3ccccc3nc3ccccc23)cc1`: the Potency was 0.0082 µM (active).
For the compound `Cc1cc2c(cc1C)C(c1cccc(OC(C)C)c1)CC(=O)N2` (centres undefined), the Potency was 23.1 µM (active).
For the compound `Cc1cnc(NC(=O)C2CCCC2)s1`, the “activity change, negative = growth inhibition” value is -8.92%.
As for `Cc1cccc[n+]1CC(=O)c1ccccc1`, the “activity change, negative = growth inhibition” value is 0.748%.
On the same count and under the same terms, the value for `COc1ccc2oc(C)c(NC(C)=O)c2c1` was 1.12%; that for `Cc1ccc(OCc2n[nH]c(=S)n2-c2ccccc2)cc1` was -14.7%.
Consider `O=c1onc(-c2cccs2)n1Cc1ccccc1`, for which the “activity change, negative = growth inhibition” value was 5.15%.
For the compound `COc1cccc2c(=O)n(CC(=O)N3CCCCCC3)ccc12`, the “activity change, negative = growth inhibition” value is -8.15%.
On to `COc1ccc(C2=NN(C(=O)c3ccccc3C(=O)O)C(c3ccccc3O)C2)cc1` (centres undefined), for which the “activity change, negative = growth inhibition” value is -19.5%.
For the compound `CCOc1ccccc1NC(=S)N1CCN(c2cccc(C)c2C)CC1`, the Potency is 8.2 µM (active).
`CCC1(C)N(O)C(C)(C)C(c2ccc(OC)cc2)=[N+]1[O-]` (centres undefined): the “activity change, negative = growth inhibition” value was -0.459%.
In the case of `CC(=O)Nc1cccc(-c2nc3ccccc3s2)c1C`, the “activity change, negative = growth inhibition” value is -5.62%.
The same measure, in the same setting: the result for `CC(C)C12CN3CC(C(C)C)(CN(C1)C3c1ccc(OCc3ccccc3)cc1)C2=O` (centres undefined) reads 1.91%; that for `CCOc1ccc(S(=O)(=O)N2CCC(C(=O)NCc3ccccn3)CC2)cc1Cl`, -12.9%; that for `CN(C)C(=O)c1cccn(Cc2cccc(C(F)(F)F)c2)c1=O`, 2.44%.
The same measure, in the same setting: the value for `O=S(=O)(NCC1CCCO1)c1ccc2ccccc2c1` (centres undefined) was -14.2%.
On the same count and under the same terms, the result for `CCC(C(=O)N1CCN(S(=O)(=O)c2sc(C(=O)O)c(C)c2C(=O)O)CC1)c1ccccc1` (centres undefined) reads 21.9%; that for `Cc1cc(C)nc(Nc2cc([N+](=O)[O-])ccc2C)n1`, -12.5%.
In the case of `CC(Oc1ccc2c(-c3ccccc3)cc(=O)oc2c1)C(=O)NC(Cc1c[nH]c2ccccc12)C(=O)O` (centres undefined), the “activity change, negative = growth inhibition” value is 11.4%.
With `O=C(O)c1ccccc1-c1ccccc1C(=O)Nc1cccc2ccccc12`, the “activity change, negative = growth inhibition” value was -2.15%.
Consider `O=S(=O)(c1cnccc1N1CCN(/N=C/c2ccc(Br)cc2)CC1)N1CCCCC1`, for which the Potency is 18.4 µM (active).
On to `CCOC(=O)c1ccccc1CN1C(=O)c2ccccc2S1(=O)=O`, for which the “activity change, negative = growth inhibition” value was -23.2%.
On to `Fc1ccc(CN2CCc3nc(Nc4ccccc4)ncc3C2)cc1F`, for which the Potency is 20.6 µM (active).
`CC1(C)CC(=O)C(C=NCCC2=CCCCC2)=C(O)C1`: the “activity change, negative = growth inhibition” value is -10.8%.
`CCc1nn(CCCC(=O)NCc2ccccc2OC)c(=O)c2cc3occc3n12`: the “activity change, negative = growth inhibition” value is -8.88%.
The same measure, in the same setting: the result for `COc1ccc(S(=O)(=O)N2CCC(C(=O)N3CCCC3)CC2)cc1C` reads -17.4%.
For the compound `O=C1/C(=C\c2cccnc2)CN(Cc2ccccc2)C/C1=C\c1cccnc1`, the Potency is 1.64 µM (active).
`CCOC(=O)c1c(NC(=O)C2CCN(S(=O)(=O)c3ccc(Cl)cc3)CC2)sc2c1CCCC2`: the “activity change, negative = growth inhibition” value was -25.2%.
As to `O=C(CC1N=C2c3ccccc3N=C(SCc3cccc(Cl)c3)N2C1=O)NCc1ccc2c(c1)OCO2` (centres undefined), the Potency is 20.6 µM (active).
Still for that read-out and setting: the result for `COc1cc(C(=O)NC2CCN(Cc3ccccc3)CC2)cc(Cl)c1OC(C)C` reads 20.6 µM (active).
Consider `O=C(CN1C(=O)C2C3C=CC(C3)C2C1=O)NCCc1ccccc1Cl` (centres undefined), for which the “activity change, negative = growth inhibition” value was -9.82%.
With `c1cc(-n2cnnn2)ccc1NC1=NCCC1`, the “activity change, negative = growth inhibition” value was 1.89%.
In the case of `COc1ccc(-c2nc3c(s2)CCc2onc(-c4ccc(OC)cc4)c2-3)cc1`, the Potency was 16.4 µM (active).
Regarding `O=[N+]([O-])c1cccc(S(=O)(=O)N2CCCCCC2)c1`, the “activity change, negative = growth inhibition” value is -29.9%.
Same read-out and setting: the value for `CC(=O)NC1=NC(=O)CS1` was -2.82%; that for `CC(=O)Nc1ccc(NS(=O)(=O)c2cc(C)sc2C)cc1` was -18.7%; that for `Cc1ccn(CC(=O)NC2CCCN(Cc3ccccc3F)C2)n1` (centres undefined) was -0.51%.
Regarding `CCOC(=O)c1ccc(CSc2nnc3cc(C)c4ccccc4n23)cc1`, the Potency was 20.6 µM (active).
Take `CCOc1ccc(N(CC(=O)NCC2CCCO2)S(=O)(=O)c2ccc(C)cc2)cc1` (centres undefined): the “activity change, negative = growth inhibition” value is -29.9%.
The same measure, in the same setting: the value for `CCCCN(C(=O)CCNC(=O)NC12CC3CC(CC(C3)C1)C2)c1c(N)n(CCCC)c(=O)[nH]c1=O` was -21.6%.
